Screening results from PubChem.
This excerpt belongs to a sample that is enriched for hits.
Vaccinia inh – blocks a specific stage of Vaccinia orthopoxvirus infection, primary screen, cell-based, single point | Vaccinia-infected cells, mCherry/Venus stage reporter fluorescence; stronger effect = lower value | activity change (mCherry), % (no concentration beside the values) | 89,000 compounds, 0.01% hits | AID 1053133, 2014; in the data active means activity change below about -37%, passing the limit was not always enough; tested in A549 cells
* hit, by the source's call.

SMILES | Vaccinia inh
C[C@@H]1CN([C@H](C)CO)C(=O)c2cc(NC(=O)CCCN(C)C)ccc2O[C@H]1CN(C)S(=O)(=O)c1ccc(F)cc1 | 6
COc1ccccc1-c1ccc2c(c1)[C@@H]1[C@@H](CCN1C(=O)C1CCOCC1)[C@H](CO)N2 | -2
O=C(C[C@H]1CC[C@@H]2[C@H](COC[C@H](O)CN2Cc2cc(F)cc(F)c2)O1)NC1CCC1 | 8
C[C@H]1CN([C@@H](C)CO)C(=O)Cc2cc(NC(=O)Nc3cccc4ccccc34)ccc2O[C@@H]1CN(C)C(=O)Nc1ccccc1 | 15
CCCC#Cc1ccc2c(c1)O[C@H](CN(C)Cc1ccc3c(c1)OCO3)[C@H](C)CN([C@@H](C)CO)S2(=O)=O | -25
CN(C)C(=O)c1ccc(-c2cccc(-c3nc(C(=O)NC4CCCC4)cc4c3[C@@H](CCO)N([S@](=O)C(C)(C)C)C4)c2)cc1 | -17
CN(C)C(=O)c1ccc(-c2cccc(-c3nc(C(=O)NC4CCCCC4)cc4c3[C@@H](CCO)N([S@](=O)C(C)(C)C)C4)c2)cc1 | -51*
C[C@H]1CN([C@@H](C)CO)C(=O)Cc2cc(NC(=O)Cc3ccccc3)ccc2O[C@H]1CN(C)Cc1ccc2c(c1)OCO2 | 16
COc1ccc(C(=O)Nc2ccc3c(c2)C(=O)N(C)C[C@H](OC)[C@H](C)CN(C)[C@H](C)CO3)cc1 | 12
CO[C@@H]1CN(C)C(=O)c2cc(NC(=O)c3cnccn3)ccc2OC[C@@H](C)N(CC2CC2)C[C@@H]1C | 17
Cc1ccc(S(=O)(=O)Nc2ccc3c(c2)C(=O)N([C@@H](C)CO)C[C@H](C)[C@@H](CN(C)Cc2ccncc2)O3)cc1 | 22
C[C@H]1CN([C@@H](C)CO)C(=O)c2cc(-c3cccc(F)c3)cnc2O[C@H]1CN(C)C(=O)C1CCCCC1 | -5
COc1ccc(CNC(=O)C[C@H]2CC[C@@H]3[C@@H](COc4ccc(NC(=O)C(C)C)cc4C(=O)N3C)O2)cc1 | -4
COc1ccc(S(=O)(=O)Nc2ccc3c(c2)CC(=O)N([C@H](C)CO)C[C@H](C)[C@H](CN(C)Cc2ccccc2)O3)cc1 | -17
Cc1ccc(S(=O)(=O)N(C)C[C@@H]2Oc3ccc(NC(=O)C4CC4)cc3C(=O)N([C@@H](C)CO)C[C@@H]2C)cc1 | -4
CC=Cc1ccc2n(c1=O)C[C@H]1[C@H](CO)[C@@H](C(=O)NCCc3cn(C)cn3)N(C(=O)C3CCC3)[C@@H]21 (mixture of isomers) | -5
C[C@H](CO)N1C[C@H](C)[C@@H](CN(C)Cc2ccccc2)Oc2cc(C#C[C@@H](C)O)ccc2S1(=O)=O | -16
C[C@@H](O)C#Cc1ccc2c(c1)O[C@@H](CN(C)Cc1ccc(-c3ccccc3)cc1)[C@@H](C)CN([C@@H](C)CO)S2(=O)=O | -92*
